This is a sample that favours compounds with a hit; in the whole collection about 2.2% have one here.
ADAM17 inh: inhibits human ADAM17 | recombinant ADAM17, EDANS/DABCYL FRET peptide cleavage | inhibition, % at 6.95 µM | P78536 | AID 720648 | actives 0.83% (n = 370,000);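 active = inhibition above the mean of compounds lying between control limits plus 3 SD, set per campaign, cut at about 8.5% in these data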
GC-A act: GC-A (human) enzyme activation; HEK293 GC-A cells, cGMP TR-FRET, EC30 ANP; 0% at EC30 ANP, 100% saturating ANP; P16066; activation, % at 10 µM; actives 0.14% (n = 370,000); in the data active = activation above about 40%
Target sequence (P16066 whole entry, looked up): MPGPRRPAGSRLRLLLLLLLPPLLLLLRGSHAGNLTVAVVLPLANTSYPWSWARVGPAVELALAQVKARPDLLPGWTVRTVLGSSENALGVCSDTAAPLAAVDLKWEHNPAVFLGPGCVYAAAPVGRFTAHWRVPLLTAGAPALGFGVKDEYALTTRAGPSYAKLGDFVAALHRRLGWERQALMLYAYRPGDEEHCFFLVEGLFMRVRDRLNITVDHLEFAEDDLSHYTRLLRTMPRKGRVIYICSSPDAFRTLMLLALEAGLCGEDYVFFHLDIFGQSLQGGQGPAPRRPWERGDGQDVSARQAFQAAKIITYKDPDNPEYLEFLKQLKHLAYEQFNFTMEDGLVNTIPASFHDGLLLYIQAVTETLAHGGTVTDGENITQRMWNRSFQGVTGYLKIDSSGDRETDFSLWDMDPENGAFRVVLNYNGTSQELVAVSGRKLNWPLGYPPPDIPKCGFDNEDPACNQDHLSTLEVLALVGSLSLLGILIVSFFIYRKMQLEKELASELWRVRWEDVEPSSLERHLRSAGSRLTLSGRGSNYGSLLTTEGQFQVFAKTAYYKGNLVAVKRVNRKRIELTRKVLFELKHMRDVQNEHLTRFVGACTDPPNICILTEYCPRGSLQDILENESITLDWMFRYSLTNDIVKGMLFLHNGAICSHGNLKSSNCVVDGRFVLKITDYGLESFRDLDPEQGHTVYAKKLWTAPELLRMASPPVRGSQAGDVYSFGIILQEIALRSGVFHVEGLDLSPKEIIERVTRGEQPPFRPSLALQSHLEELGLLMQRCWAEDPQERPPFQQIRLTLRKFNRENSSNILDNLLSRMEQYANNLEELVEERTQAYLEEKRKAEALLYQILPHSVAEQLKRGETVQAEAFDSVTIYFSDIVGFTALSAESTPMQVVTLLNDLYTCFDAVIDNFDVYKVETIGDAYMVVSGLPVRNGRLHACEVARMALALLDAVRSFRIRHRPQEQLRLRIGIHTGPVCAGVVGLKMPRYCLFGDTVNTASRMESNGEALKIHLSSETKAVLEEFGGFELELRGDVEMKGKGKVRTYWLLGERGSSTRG
GC-B act: GC-B (human) receptor activation; HEK293-GC-B cells, CNP EC30, cGMP TR-FRET; 0% at EC30 CNP, 100% saturating CNP; P20594; actives 0.11% (n = 370,000); activation, % at 10 µM; AID 1920062;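 active = activation at 10 µM reaching about 35% in either raw or pattern-adjusted values, limit read from the data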
ADAM10 inh: ADAM10 inhibition, QFRET primary screen. O14672. recombinant ADAM10, EDANS/DABCYL FRET peptide cleavage, 3 h. actives 0.62% (n = 370,000). inhibition, % at 7 µM;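 active = inhibition above a per-campaign cutoff equal to the mean of compounds falling between control-based bounds plus 3 SD, cut at about 20% in these data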
KLK7 zymogen act: activators of human kallikrein-7 zymogen; purified proKLK7, EDANS-DABCYL substrate fluorescence; 100% is mature enzyme control, 0% vehicle; actives 0.9% (n = 370,000); P49862; activation, % at 7 µM;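 active = activation above the mean of all tested compounds plus 3 SD, computed per campaign excluding outliers beyond control limits, cut at about 13% in these data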
ADAM10 confirm: human ADAM10 inhibition, confirmation; shares compounds with ADAM10 inh; ADAM10 QFRET peptide cleavage, EDANS fluorescence; inhibition, % at 6.95 µM; actives 1% (n = 2,100);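 active = inhibition above about 20% chosen separately for each screening run, limit read from the data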
ADAM17 ctr: inhibits human ADAM17 in ADAM10 exosite counter-screen. shares compounds with ADAM10 inh. inhibition, % at 6.95 µM. actives 0.5% (n = 2,100). ADAM17 QFRET peptide cleavage, EDANS fluorescence. AID 743214;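 active = mean triplicate inhibition above the solvent-only control wells' mean plus 3 SD, cut at about 12% in these data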
ADAM10 counter: inhibits human ADAM10 in ADAM17 exosite counter-screen; AID 743256; actives 47% (n = 2,900); recombinant ADAM10, EDANS/DABCYL FRET peptide cleavage, 3 h; inhibition, % at 6.95 µM; shares compounds with ADAM17 inh;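 active = mean inhibition over the triplicate runs exceeds the activity threshold set in the earlier primary screen, cut at about 20% in these data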
ADAM17 confirm: confirmation of inhibitors of human ADAM17. shares compounds with ADAM17 inh. recombinant ADAM17, EDANS/DABCYL QFRET peptide cleavage. inhibition, % at 6.95 µM. actives 65% (n = 2,900). AID 743257;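 active = mean inhibition across replicates above the hit cutoff set in the primary screen, cut at about 8.5% in these data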
Of the large screens only hits and unclear results are named; the others gave an inactive call (follow-up assays come after a bar, where shown).

CCOC(=O)N/N=C/c1cn(CCCOc2ccc(C)cc2)c2ccccc12	none
Cc1ccc([C@H]2C[C@H](n3cc(COC(=O)c4ccccc4)nn3)[C@@H](O)CN2Cc2cccs2)cc1	ADAM17 inh 12, ADAM10 inh 24 | ADAM10 confirm inactive | ADAM17 ctr inactive | ADAM10 counter inactive | ADAM17 confirm 9.2
NC(=O)C1CCN(c2nc(-c3ccc(OCc4ccccc4)cc3)cs2)CC1	none (no result: KLK7 zymogen act)
O=C(CSc1nnc(-c2ccc(Cl)cc2)n1Cc1ccco1)Nc1cccc2ccccc12	none
Cc1c(-c2ccccc2)c(=O)oc2ccc(O)cc12	none
Nc1cc(Oc2ccc(Cl)cc2Cl)nc(N)n1	none
O=[N+]([O-])c1cc(S(=O)(=O)Nc2ccccc2)ccc1N1CCN(c2ccccc2)CC1	ADAM17 inh 11, ADAM10 inh 24 | ADAM10 confirm inactive | ADAM17 ctr inactive | ADAM10 counter 38 | ADAM17 confirm 21
O=C(CSc1ccc(Br)c2cccc(Cl)c12)Nc1ccc(S(=O)(=O)Nc2nccs2)cc1	ADAM17 inh 16, ADAM10 inh 32 | ADAM10 confirm inactive | ADAM17 ctr inactive | ADAM10 counter 23 | ADAM17 confirm 14
Cc1cc(Nc2ccc(Cl)cc2)n(-c2cccc(Cl)c2)n1	ADAM17 inh 9.8, ADAM10 inh 24 | ADAM10 confirm inactive | ADAM17 ctr inactive | ADAM10 counter inactive | ADAM17 confirm 11
Cc1ccc2nc(NC(=O)CN(C)S(=O)(=O)c3ccc(Br)s3)sc2c1	ADAM17 inh 10, ADAM10 inh 24 | ADAM10 confirm inactive | ADAM17 ctr inactive | ADAM10 counter 25 | ADAM17 confirm 15
CCOC(=O)C1=CCC(c2ccccc2)N(S(=O)(=O)c2ccccc2)C1 (stereo not given)	ADAM17 inh 15, ADAM10 inh 22 | ADAM10 confirm inactive | ADAM17 ctr inactive | ADAM10 counter inactive | ADAM17 confirm inactive
COC(=O)[C@]12C[C@H](CC(=O)NCc3ccc(OC)c(OC)c3)C(=O)N(CCC3=CCCCC3)C1=C[C@H](C1CCCC1)O[C@@H]2C	none
CCOC(=O)N1CCN(C(=O)Nc2cccc3ccccc23)CC1	none
CCc1cc(Cn2nc(-c3ccccc3)cc2C(=O)NCc2ccc(C)cc2)on1	ADAM17 inh 9.1, ADAM10 inh 29 | ADAM10 confirm inactive | ADAM17 ctr inactive | ADAM10 counter 24 | ADAM17 confirm 13
Cc1ccc(NC(=O)NNC(=O)Cn2nc(-c3ccccc3)c(-c3ccccc3)c(C#N)c2=O)cc1	ADAM17 inh 20, ADAM10 inh 20 | ADAM10 confirm inactive | ADAM17 ctr inactive | ADAM10 counter inactive | ADAM17 confirm 15
CC(=O)c1c(O)ccc2c(-c3ccccc3)cc(=O)oc12	none
COc1ccc(NC(=O)CCOc2cc(C)ccc2C)cc1S(=O)(=O)N1CCCCC1	ADAM17 inh 12, ADAM10 inh 24 | ADAM10 confirm inactive | ADAM17 ctr inactive | ADAM10 counter inactive | ADAM17 confirm 9.2
CCCc1nc2ccccc2c(C(=O)OC(C)C(=O)NCc2ccc3c(c2)OCO3)c1CC (stereo not given)	ADAM17 inh 10, ADAM10 inh 27 | ADAM10 confirm inactive | ADAM17 ctr inactive | ADAM10 counter 25 | ADAM17 confirm 12
Cc1cc(C)cc(C(=O)OCCN(C)C2CN(Cc3cn(Cc4cccc(F)c4)nn3)S(=O)(=O)C2)c1 (stereo not given)	none
COc1ccc(CN2CN3Cc4cc(F)ccc4C3CS2(=O)=O)cc1 (stereo not given)	none
CC(=O)N1c2ccc(S(=O)(=O)NCC3CCC(C(=O)NCc4ccc(C)cc4)CC3)cc2CC1C (stereo not given)	ADAM10 inh 74 | ADAM10 confirm inactive | ADAM17 ctr inactive
O=[N+]([O-])c1cc(S(=O)(=O)Nc2cccc(C(F)(F)F)c2)ccc1-n1nnc2ccccc21	ADAM10 inh 23 | ADAM10 confirm inactive | ADAM17 ctr inactive
Cc1ccc(-n2c(SCC(=O)Nc3cccc(S(N)(=O)=O)c3)nc3ccccc32)cc1	ADAM17 inh 12, ADAM10 inh 20 | ADAM10 confirm inactive | ADAM17 ctr inactive | ADAM10 counter 26 | ADAM17 confirm 14
COc1cccc(C(=O)NC(=S)Nc2ccc(N3CCCC3)cc2)c1	ADAM17 inh 12, ADAM10 inh 32 | ADAM10 confirm inactive | ADAM17 ctr inactive | ADAM10 counter inactive | ADAM17 confirm 11
O=C(CN1CCc2onc(-c3ccc(-n4cc(COc5ccc([N+](=O)[O-])cc5)nn4)cc3)c2C1=O)N1CCOCC1	none
OC(c1ccc(F)c(F)c1)c1nc(-c2cccc(C(F)(F)F)c2)cs1 (stereo not given)	ADAM17 inh 9.4, ADAM10 inh 26 | ADAM10 confirm inactive | ADAM17 ctr inactive | ADAM10 counter inactive | ADAM17 confirm 14
COc1ccc(NC(=O)c2cccc(S(=O)(=O)N(C)c3ccccc3)c2)cn1	none
Cc1ccc(S(=O)(=O)N(CCCO)CC(O)CON=C2c3ccccc3-c3ccccc32)cc1 (stereo not given)	ADAM17 inh 19, ADAM10 inh 35 | ADAM10 confirm inactive | ADAM17 ctr inactive | ADAM10 counter inactive | ADAM17 confirm 12
CC(C)(C)c1ccc(S(=O)(=O)Nc2ccc(C(O)(C(F)(F)F)C(F)(F)F)cc2)cc1	ADAM17 inh 27, ADAM10 inh 62 | ADAM10 confirm inactive | ADAM17 ctr inactive | ADAM10 counter 54 | ADAM17 confirm 31
CSc1cccc(NC(=O)/C=C/c2ccc(Cl)cc2)c1	ADAM17 inh 14, ADAM10 inh 22 | ADAM10 confirm inactive | ADAM17 ctr inactive | ADAM10 counter 45 | ADAM17 confirm 16
Cc1cccc(-c2cccc3c4c([nH]c23)[C@@H]2C[C@H](N(C)C(=O)c3ccco3)[C@H]([C@H](C)O)CN2CC4)c1	none

High-throughput results: PubChem BioAssay, several laboratories
